Reference: PubChem BioAssay (EPA / NIEHS)
Records with an inconclusive call do not appear. Calls of active or inactive are those of the source. The calls were made as follows: active = hit-call score of the fitted dose curve at least 0.9, where 1 is the maximum; inconclusive = response in the unintended direction; inactive = score below 0.9.

Assay: Tanguay_ZF_120hpf_OTIC_legacy: (Legacy) Oregon State University Tanguay Lab 120 Hour Post-fertilization zebrafish Assay for Otic Vesicle Malformation (AID 2283639)
Method in brief: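 Otic vesicle malformation is read as a yes/no morphology call at 120 hpf. Exposure is static at 28C with 0.64% (vol/vol) DMSO; embryos that die are excluded from non-mortality endpoints.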

**Q.** Which outcome does the source give for `CO[C@@H]1COCC[C@@H]1N[C@@H]1CC[C@@](C(=O)N2CCc3ncc(C(F)(F)F)cc3C2)(C(C)C)C1` here?
**A.** The outcome was “inactive”.

**Q.** Which outcome does the source give for `OCC(CO)n1cnc(-c2ccc(F)cc2)c1-c1ccnc(Oc2ccccc2)n1` here?
**A.** Its outcome is “inactive”.

**Q.** For `CN(C)CCCN(C)CCCN(C)C`, which outcome is on record?
**A.** Its outcome is “inactive”.

**Q.** With `CN(C)C(=O)NC1(c2ccccc2)CCN(CC[C@@]2(c3ccc(F)c(F)c3)CN(C(=O)c3ccccc3)CCO2)CC1` as the compound, how does the outcome read?
**A.** The outcome was “inactive”.

**Q.** With `NC(=Nc1ccccc1)Nc1ccccc1` as the compound, how does the outcome read?
**A.** Its outcome is “inactive”.

**Q.** Which outcome does the source give for `COc1ccc(OC(F)(F)F)cc1CN[C@H]1CCCN[C@H]1c1ccccc1` here?
**A.** The outcome was “inactive”.

**Q.** For `O=[Si]=O`, which outcome is on record?
**A.** Its outcome is “inactive”.

**Q.** For `Cc1cc(SC2=C(O)C[C@@](CCc3ccc(N)cc3)(C(C)C)OC2=O)c(C(C)(C)C)cc1CO`, which outcome is on record?
**A.** The outcome was “inactive”.

**Q.** For `CCCCCCCCCC[N+](C)(C)[O-]`, which outcome is on record?
**A.** The outcome was “inactive”.

**Q.** Which outcome does the source give for `O=C(O)c1cccnc1` here?
**A.** The outcome was “inactive”.

Assay: Tanguay_ZF_120hpf_PE_legacy: (Legacy) Oregon State University Tanguay Lab 120 Hour Post-fertilization zebrafish Assay for Pericardial Edema (AID 2283640)
Method in brief: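 Zebrafish larvae are exposed from early development to 120 hpf at 28C, with 0.64% DMSO final. Each surviving larva receives a yes/no pericardial edema call by brightfield imaging, analysed relative to the DMSO baseline.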

**Q.** With `CC1=C(C)S(=O)(=O)CCS1(=O)=O` as the compound, how does the outcome read?
**A.** The outcome was “inactive”.

**Q.** With `Cc1cn([C@H]2C=C[C@@H](CO)O2)c(=O)[nH]c1=O` as the compound, how does the outcome read?
**A.** The outcome was “inactive”.

**Q.** For `O=C(N[C@@H](c1ccccc1)[C@@H]1CCCCN1)c1cccc(C(F)(F)F)c1Cl`, which outcome is on record?
**A.** Its outcome is “inactive”.

**Q.** For `CCCCC(CC)COP(=O)(OCC(CC)CCCC)OCC(CC)CCCC` (stereo not given), which outcome is on record?
**A.** The outcome was “inactive”.

**Q.** With `COC(=O)CCCC(=O)OC` as the compound, how does the outcome read?
**A.** Its outcome is “inactive”.

**Q.** Which outcome does the source give for `CCCCCCCCCCCCCCCCO` here?
**A.** Its outcome is “inactive”.

**Q.** Which outcome does the source give for `CC(N)=O` here?
**A.** The outcome was “inactive”.

**Q.** With `CCCCCCC(CCCCCCCCCCC(=O)OCC(COC(C)=O)OC(C)=O)OC(C)=O` (stereo not given) as the compound, how does the outcome read?
**A.** Its outcome is “inactive”.

**Q.** Which outcome does the source give for `C=CCCCCCCCCCCCC` here?
**A.** The outcome was “inactive”.

**Q.** With `CC(=O)S[C@H](C(=O)N[C@H]1Cc2ccccc2[C@H]2CCC[C@@H](C(=O)O)N2C1=O)C(C)C` as the compound, how does the outcome read?
**A.** Its outcome is “inactive”.

**Q.** With `CCCCCCC(C=O)=Cc1ccccc1` as the compound, how does the outcome read?
**A.** The outcome was “inactive”.

**Q.** Which outcome does the source give for `CCCCc1nc2cccnc2n1Cc1ccc(-c2ccccc2-c2nnn[nH]2)cc1` here?
**A.** The outcome was “inactive”.

**Q.** Which outcome does the source give for `CC(C)c1cccc(C(C)C)c1NC(=O)NS(=O)(=O)c1cc(C(C)(C)O)co1` here?
**A.** Its outcome is “inactive”.

**Q.** Which outcome does the source give for `CC(C)(C)c1ccccc1` here?
**A.** The outcome was “inactive”.

**Q.** Which outcome does the source give for `O=C(NS(=O)(=O)/C=C/c1cccs1)c1ccc(F)cc1Br` here?
**A.** The outcome was “inactive”.

**Q.** For `CC1(C)C(=O)NC(=O)N1CO`, which outcome is on record?
**A.** Its outcome is “inactive”.

**Q.** With `CC(=O)O[C@]1(C(C)=O)CC[C@H]2[C@@H]3C=C(Cl)C4=CC(=O)[C@@H]5C[C@@H]5[C@]4(C)[C@H]3CC[C@@]21C` as the compound, how does the outcome read?
**A.** The outcome was “inactive”.

**Q.** Which outcome does the source give for `CC(=O)[C@@]1(O)CC[C@H]2[C@@H]3CCC4=CC(=O)CC[C@]4(C)[C@H]3CC[C@@]21C` here?
**A.** The outcome was “inactive”.

**Q.** Which outcome does the source give for `CS(=O)(=O)c1ccc([C@@H](C[C@H]2CCC(=O)C2)C(=O)Nc2cnccn2)cc1Cl` here?
**A.** Its outcome is “inactive”.

**Q.** With `CO[C@@H]1COCC[C@@H]1N[C@@H]1CC[C@@](C(=O)N2CCc3ncc(C(F)(F)F)cc3C2)(C(C)C)C1` as the compound, how does the outcome read?
**A.** Its outcome is “inactive”.

**Q.** For `OCC(CO)n1cnc(-c2ccc(F)cc2)c1-c1ccnc(Oc2ccccc2)n1`, which outcome is on record?
**A.** Its outcome is “inactive”.

**Q.** For `CN(C)CCCN(C)CCCN(C)C`, which outcome is on record?
**A.** Its outcome is “inactive”.

**Q.** With `CN(C)C(=O)NC1(c2ccccc2)CCN(CC[C@@]2(c3ccc(F)c(F)c3)CN(C(=O)c3ccccc3)CCO2)CC1` as the compound, how does the outcome read?
**A.** The outcome was “inactive”.

**Q.** For `NC(=Nc1ccccc1)Nc1ccccc1`, which outcome is on record?
**A.** Its outcome is “inactive”.

**Q.** With `COc1ccc(OC(F)(F)F)cc1CN[C@H]1CCCN[C@H]1c1ccccc1` as the compound, how does the outcome read?
**A.** Its outcome is “inactive”.

**Q.** With `O=[Si]=O` as the compound, how does the outcome read?
**A.** Its outcome is “inactive”.

**Q.** Which outcome does the source give for `Cc1cc(SC2=C(O)C[C@@](CCc3ccc(N)cc3)(C(C)C)OC2=O)c(C(C)(C)C)cc1CO` here?
**A.** Its outcome is “inactive”.

**Q.** Which outcome does the source give for `CCCCCCCCCC[N+](C)(C)[O-]` here?
**A.** The outcome was “inactive”.

**Q.** With `O=C(O)c1cccnc1` as the compound, how does the outcome read?
**A.** The outcome was “inactive”.

Assay: Tanguay_ZF_120hpf_BRAI_legacy: (Legacy) Oregon State University Tanguay Lab 120 Hour Post-fertilization zebrafish Assay for Brain Malformation (AID 2283641)
Method in brief: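 Static exposure of staged wild-type embryos until 120 hpf, kept at 28C with light excluded and final DMSO of 0.64% (vol/vol). Presence or absence of brain malformation was noted under brightfield; mortality precluded scoring.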

**Q.** With `COc1ccc(C(=O)Nc2nc3ccccc3c(NCc3ccccc3)c2C#N)cc1` as the compound, how does the outcome read?
**A.** Its outcome is “inactive”.

**Q.** For `CC1=C(C)S(=O)(=O)CCS1(=O)=O`, which outcome is on record?
**A.** Its outcome is “inactive”.

**Q.** Which outcome does the source give for `Cc1cn([C@H]2C=C[C@@H](CO)O2)c(=O)[nH]c1=O` here?
**A.** Its outcome is “inactive”.

**Q.** With `O=C(N[C@@H](c1ccccc1)[C@@H]1CCCCN1)c1cccc(C(F)(F)F)c1Cl` as the compound, how does the outcome read?
**A.** The outcome was “inactive”.

**Q.** For `COC(=O)CCCC(=O)OC`, which outcome is on record?
**A.** Its outcome is “inactive”.

**Q.** Which outcome does the source give for `CCCCCCCCCCCCCCCCO` here?
**A.** Its outcome is “inactive”.

**Q.** For `CC(N)=O`, which outcome is on record?
**A.** Its outcome is “inactive”.

**Q.** Which outcome does the source give for `CCCCCCC(CCCCCCCCCCC(=O)OCC(COC(C)=O)OC(C)=O)OC(C)=O` (stereo not given) here?
**A.** Its outcome is “inactive”.

**Q.** With `C=CCCCCCCCCCCCC` as the compound, how does the outcome read?
**A.** The outcome was “inactive”.

**Q.** Which outcome does the source give for `CCCCCCC(C=O)=Cc1ccccc1` here?
**A.** Its outcome is “inactive”.

**Q.** For `CCCCc1nc2cccnc2n1Cc1ccc(-c2ccccc2-c2nnn[nH]2)cc1`, which outcome is on record?
**A.** Its outcome is “inactive”.

**Q.** Which outcome does the source give for `CC(C)c1cccc(C(C)C)c1NC(=O)NS(=O)(=O)c1cc(C(C)(C)O)co1` here?
**A.** Its outcome is “inactive”.

**Q.** For `CC(C)(C)c1ccccc1`, which outcome is on record?
**A.** Its outcome is “inactive”.

**Q.** For `O=C(NS(=O)(=O)/C=C/c1cccs1)c1ccc(F)cc1Br`, which outcome is on record?
**A.** Its outcome is “inactive”.

**Q.** Which outcome does the source give for `CC1(C)C(=O)NC(=O)N1CO` here?
**A.** The outcome was “inactive”.

**Q.** With `CC(=O)O[C@]1(C(C)=O)CC[C@H]2[C@@H]3C=C(Cl)C4=CC(=O)[C@@H]5C[C@@H]5[C@]4(C)[C@H]3CC[C@@]21C` as the compound, how does the outcome read?
**A.** The outcome was “inactive”.

**Q.** With `CC(=O)[C@@]1(O)CC[C@H]2[C@@H]3CCC4=CC(=O)CC[C@]4(C)[C@H]3CC[C@@]21C` as the compound, how does the outcome read?
**A.** The outcome was “inactive”.

**Q.** Which outcome does the source give for `CO[C@@H]1COCC[C@@H]1N[C@@H]1CC[C@@](C(=O)N2CCc3ncc(C(F)(F)F)cc3C2)(C(C)C)C1` here?
**A.** The outcome was “inactive”.

**Q.** For `OCC(CO)n1cnc(-c2ccc(F)cc2)c1-c1ccnc(Oc2ccccc2)n1`, which outcome is on record?
**A.** The outcome was “inactive”.

**Q.** For `CN(C)CCCN(C)CCCN(C)C`, which outcome is on record?
**A.** Its outcome is “inactive”.

**Q.** For `NC(=Nc1ccccc1)Nc1ccccc1`, which outcome is on record?
**A.** Its outcome is “inactive”.

**Q.** Which outcome does the source give for `COc1ccc(OC(F)(F)F)cc1CN[C@H]1CCCN[C@H]1c1ccccc1` here?
**A.** Its outcome is “inactive”.

**Q.** With `O=[Si]=O` as the compound, how does the outcome read?
**A.** The outcome was “inactive”.

**Q.** For `Cc1cc(SC2=C(O)C[C@@](CCc3ccc(N)cc3)(C(C)C)OC2=O)c(C(C)(C)C)cc1CO`, which outcome is on record?
**A.** Its outcome is “inactive”.

**Q.** For `CCCCCCCCCC[N+](C)(C)[O-]`, which outcome is on record?
**A.** The outcome was “inactive”.

**Q.** With `O=C(O)c1cccnc1` as the compound, how does the outcome read?
**A.** Its outcome is “inactive”.
